Data on 49 compounds can be found in ChEMBL document CHEMBL3988442, “University of Dundee, Small-Polar-MMV Screening Library” (2021).

The campaign covered roughly 48,000 compounds. About 13,000 (27%) showed an effect of 50% or more. The list shows a part of the results.

In the experiment the test system is Wolbachia pipientis. As to the kind of experiment: Anti-Wolbachia Cell-Based Screen. As to conditions: 5 µM. The class given is functional. On the set-up: scale not given: in the data most compounds retested in dose-response had high values.
As for `CCC(=O)N1C[C@@H](C(=O)NC)[C@H](c2ccnc(N3CCCC3)n2)C1.Cl`, the “Percent Effect” value was found to be 103.8%. Next, `Cl.Cl.Clc1cccc(C[C@@H]2NCCC[C@@H]2Nc2ccccc2)c1`: 167.6%; `CC(C)(NC(=O)Nc1cnn(CC2CCCO2)c1)c1nccs1` (centres undefined): -5.14%; `O=C(O)C(F)(F)F.O=C([C@H]1CCCO1)N1CCCC2(CCN(Cc3ccncc3)C2=O)C1` (some centres undefined): 14.29%. Next, `O=C(Nc1cccc(C(F)(F)F)c1)C1CC(=O)N(Cc2ccccn2)C1` (centres undefined): 6.876%; `COCC1c2nnn(CC3CC3)c2CCN1C(=O)c1ccnnc1` (centres undefined): -5.349%; `Cc1ccc(O)c(C(=O)N2CCCC2c2nncn2CC(C)C)c1` (centres undefined): -6.935%. Take `CC(C)c1nc(C2CCCN2CCS(C)(=O)=O)no1` (centres undefined): the “Percent Effect” value turned out to be 108.9%. Next, `Cn1cc(N2CCC(NC(=O)c3c(F)cccc3F)C2=O)cn1` (centres undefined): -6.231%; `C=C(C)COc1ccccc1CNCCc1c[nH]cn1`: -1.538%. In the case of `CCS(=O)(=O)N1Cc2nccn2CC(Cn2cccn2)C1` (centres undefined), the “Percent Effect” value stood at 103.5%. Next, `CC(C)(C)CN(CCC#N)C(=O)Cc1ccc(-n2cnnn2)cc1`: -11.58%. As for `Cc1cc(CN2CCN(CC(O)c3ccccc3)CC2)no1` (centres undefined), the figure is -10.98%.

For `Cc1nc2ccccc2nc1NCc1cccc(OCC2CCCO2)c1` (centres undefined), the “Percent Effect” value was found to be 113.3%. Next, `CC(C)c1cccc(-n2cc(O)c(C(=O)O)n2)c1`: 39.26%.

Take `CCOCC(=O)N1CCC(Oc2ccc(Cl)cn2)CC1`: the “Percent Effect” value was -5.53%.

Regarding `CN(C)CC1CSCCCN1S(=O)(=O)Cc1cccc(F)c1` (centres undefined), the “Percent Effect” value is listed as 24.8%. Next, `COc1ncnc(N(C)C)c1NC(=O)Cc1c[nH]c2ccc(F)cc12`: -15.56%; `CCS(=O)(=O)c1ccccc1N1CCC(NC(=O)c2ccc[nH]2)CC1`: 7.844%; `COc1ccc2c(C(=O)N(C)C)cc(-c3cnc(N)nc3)nc2c1`: -11.66%. As for `CC(C)N(C)[C@@H]1CCN(Cc2ccco2)[C@H]1Cc1ccccc1`, the figure is 2.864%; as for `CCc1nc(CC(=O)NC(C#N)CC(C)C)cs1` (centres undefined), 0.9973%; as for `CN(C)C(=O)Cc1nc(CN2CCn3c(nnc3C3CC3)C2)cs1`, 2.901%.

On to `Cc1csc2ncn(C(C)Cc3cccnc3)c(=O)c12` (centres undefined), for which the “Percent Effect” value is given as -2.167%. As for `Cc1noc(C(C)N(C)CC(=O)NCCc2ccc(Cl)cc2)n1` (centres undefined), the figure is 103.9%; as for `O=C(NCC1Cn2nnc(-c3ccncc3)c2CO1)c1ccsc1.O=C(O)C(F)(F)F` (centres undefined), -1.201%; as for `COCCN1CCCN(C(=O)c2scnc2C)CC1`, 111.8%. As for `O=C(O)C(F)(F)F.O=C(O)C(F)(F)F.O=C(O)C(F)(F)F.c1coc(CN2CCOC3(COCCN(Cc4ccncc4)C3)C2)c1` (centres undefined), the figure is -11.91%; as for `CN(Cc1cnn(C)c1)C(=O)c1ccnc(OC2CCC2)c1`, -14.79%; as for `CC(C)n1cc(CN2CCCN(C(=O)CC3CCCO3)CC2)cn1` (centres undefined), 115.9%. As for `COc1ccc(CN2C[C@H](N3CCCC3=O)[C@@H]3OCCC[C@@H]32)cc1.O=C(O)C(F)(F)F`, the figure is 8.325%; as for `CN(C)CC1CSCCCN1C(=O)c1ccsc1` (centres undefined), 106.6%; as for `CCOCCN(CCOCC)c1nc(C)nc2sccc12`, -8.835%.

As for `Cc1nc(-c2cccc(N3CCC(NC4CCOCC4)CC3)c2)cs1`, the “Percent Effect” value is -8.689%. As for `CC(=O)N1CCC(Oc2ccc(C#N)cc2)CC1`, the figure is -9.565%. As for `CN(C)Cc1cc(=O)n2c(n1)CN(C(=O)Cc1ccsc1)CCC2.O=C(O)C(F)(F)F`, the figure is -8.762%. Next, `CC(C)NC(=O)N1CCC2(CC1)CCn1c(C3CC3)cnc12`: 5.233%. `CCOc1ccc(NC(=O)NCc2csc(NC)n2)cc1C`: the “Percent Effect” value came to -0.8345%. As for `Cc1cccc(CN2CCc3ncnc(C)c3CC2)n1.O=C(O)C(F)(F)F`, the figure is -2.689%.

On to `CCOc1cccc(NC(=O)c2cnc(C)cn2)n1`, for which the “Percent Effect” value is 87.8%. As for `Cc1cnn(CC2CN(CCCS(C)(=O)=O)CCO2)c1` (centres undefined), the figure is -24.88%; as for `CNS(=O)(=O)CC1CCCN1C(=O)c1cccc(Cl)c1` (centres undefined), -8.436%; as for `Cc1noc(C)c1-c1cccc(C2CCN(CC(=O)N(C)C)CC2)n1`, 159.5%. As for `CC(Cn1cccn1)NC(=O)Nc1ccc(N2CCCCC2)nc1` (centres undefined), the figure is -23.5%; as for `Cc1noc(C)c1CN1CCN(C(C)c2nc(C3CC3)no2)CC1` (centres undefined), 133.7%; as for `CN(C)C(C(=O)N1CCSCC1)c1ccccc1F` (centres undefined), 0.1762%. Next, `O=C(N1CCOCC1)N1CCCC1c1nc(-c2ccccn2)no1` (centres undefined): 12.43%; `COCCn1ccnc1CN1CCc2[nH]cnc2C1c1ccccn1` (centres undefined): 80.05%. Take `COCCN1CCN(Cc2coc(-c3ccccc3Cl)n2)CC1`: the “Percent Effect” value is recorded as -11.13%.
